Measurements as given in the supplement of paper PMC11732987, “Enantioselective OTUD7B fragment discovery through chemoproteomics screening and high-throughput optimisation” (Communications Chemistry, 2025).

Assays:
Test in all cases: log2 ratio of Biotin-Ahx-Ub-VS probe labelling (fragment/DMSO); higher = less target engagement (more negative = stronger competition), active = hit call of the paper (q ≤ 0.05, log2 ratio ≤ -1)
Conditions in all cases: compound concentration: 200 uM; treatment time: 3 h
OTUD6B = biological target: T1, OTUD6B (UniProt Q8N6M0)
T1 sequence (whole entry): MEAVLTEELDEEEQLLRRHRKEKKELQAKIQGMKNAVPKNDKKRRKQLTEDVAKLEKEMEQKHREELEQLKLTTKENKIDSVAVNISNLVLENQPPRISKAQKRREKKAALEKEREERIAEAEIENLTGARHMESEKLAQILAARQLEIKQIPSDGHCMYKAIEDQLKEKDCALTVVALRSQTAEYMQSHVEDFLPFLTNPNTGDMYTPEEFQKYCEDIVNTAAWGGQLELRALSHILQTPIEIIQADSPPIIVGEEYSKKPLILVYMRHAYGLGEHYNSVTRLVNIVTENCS
Summary of the method: (§1)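 Each value is an average log2 ratio of fragment to vehicle, tested by unpaired t-test. The underlying Spectronaut label-free quantities were global-median-normalised, and only proteins with ≥2 unique peptides were included. Triplicate HEK293T lysate samples (495 µg) were exposed to fragment at 200 µM or vehicle for 3 h, then to Biotin-Ahx-Ub-VS at 0.5 µM final for 1 h, before NeutrAvidin enrichment of labelled DUBs, LysC and trypsin digestion, and diaPASEF LC-MS/MS.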

OTUD7B = biological target: T2, OTUD7B (UniProt Q6GQQ9)
T2 sequence (whole entry): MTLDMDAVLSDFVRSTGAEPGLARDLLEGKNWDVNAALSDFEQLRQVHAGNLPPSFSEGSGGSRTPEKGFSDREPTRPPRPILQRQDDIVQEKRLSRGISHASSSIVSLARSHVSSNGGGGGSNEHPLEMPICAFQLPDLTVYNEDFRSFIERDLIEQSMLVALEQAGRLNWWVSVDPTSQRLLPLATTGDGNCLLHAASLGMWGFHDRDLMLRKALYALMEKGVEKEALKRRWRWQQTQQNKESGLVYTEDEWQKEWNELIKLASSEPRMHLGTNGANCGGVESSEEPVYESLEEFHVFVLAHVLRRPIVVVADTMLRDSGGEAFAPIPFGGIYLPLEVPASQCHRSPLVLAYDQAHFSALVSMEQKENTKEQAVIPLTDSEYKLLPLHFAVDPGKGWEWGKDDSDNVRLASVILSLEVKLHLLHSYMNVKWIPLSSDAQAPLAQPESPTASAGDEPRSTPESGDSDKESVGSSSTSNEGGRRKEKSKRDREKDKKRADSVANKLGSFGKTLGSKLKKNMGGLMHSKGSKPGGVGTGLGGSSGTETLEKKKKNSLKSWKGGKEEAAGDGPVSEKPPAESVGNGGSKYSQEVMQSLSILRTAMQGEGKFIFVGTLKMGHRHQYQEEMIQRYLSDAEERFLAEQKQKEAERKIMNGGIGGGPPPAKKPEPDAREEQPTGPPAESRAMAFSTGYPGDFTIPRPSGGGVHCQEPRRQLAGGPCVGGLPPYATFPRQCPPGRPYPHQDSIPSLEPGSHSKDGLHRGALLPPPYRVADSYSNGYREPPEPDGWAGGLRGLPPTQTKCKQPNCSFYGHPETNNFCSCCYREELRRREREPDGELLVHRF
Summary of the method: as §1

PRPF8 = PRPF8 (UniProt Q6P2Q9)
Summary of the method: as §1

PSMD7 = biological target: T3, PSMD7 (UniProt P51665)
T3 sequence (whole entry): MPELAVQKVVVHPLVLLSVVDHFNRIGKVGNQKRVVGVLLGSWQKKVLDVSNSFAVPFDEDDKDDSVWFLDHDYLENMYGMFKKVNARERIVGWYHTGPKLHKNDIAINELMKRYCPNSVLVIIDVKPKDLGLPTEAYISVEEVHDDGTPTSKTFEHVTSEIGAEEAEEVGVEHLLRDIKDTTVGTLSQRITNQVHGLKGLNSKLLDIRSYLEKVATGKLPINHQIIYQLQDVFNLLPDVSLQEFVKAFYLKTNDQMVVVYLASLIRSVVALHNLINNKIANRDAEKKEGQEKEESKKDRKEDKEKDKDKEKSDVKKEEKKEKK
Summary of the method: as §1

UCHL1 = UCHL1 (UniProt P09936)
Summary of the method: as §1

UCHL3 = biological target: T4, UCHL3 (UniProt P15374)
T4 sequence (whole entry): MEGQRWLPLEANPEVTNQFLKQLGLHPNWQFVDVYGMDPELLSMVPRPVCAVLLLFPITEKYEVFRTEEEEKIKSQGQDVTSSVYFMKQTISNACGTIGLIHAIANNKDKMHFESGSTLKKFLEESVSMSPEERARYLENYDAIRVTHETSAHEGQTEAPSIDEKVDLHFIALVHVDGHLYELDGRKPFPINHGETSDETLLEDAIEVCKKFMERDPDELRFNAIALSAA
Summary of the method: as §1

UCHL5 = biological target: T5, UCHL5 (UniProt Q9Y5K5)
T5 sequence (whole entry): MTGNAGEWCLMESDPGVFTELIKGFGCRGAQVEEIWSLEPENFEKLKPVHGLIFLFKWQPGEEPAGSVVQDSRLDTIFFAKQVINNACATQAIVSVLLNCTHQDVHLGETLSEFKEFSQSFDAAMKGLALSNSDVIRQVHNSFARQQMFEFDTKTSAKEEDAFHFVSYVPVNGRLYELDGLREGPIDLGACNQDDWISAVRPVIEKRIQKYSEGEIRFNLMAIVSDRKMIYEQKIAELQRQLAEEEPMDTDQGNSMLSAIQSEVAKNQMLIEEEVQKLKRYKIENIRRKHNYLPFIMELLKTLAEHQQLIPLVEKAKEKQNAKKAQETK
Summary of the method: as §1

USP10 = USP10 (UniProt Q14694)
Summary of the method: as §1

USP15 = biological target: T6, USP15 (UniProt Q9Y4E8)
T6 sequence (whole entry): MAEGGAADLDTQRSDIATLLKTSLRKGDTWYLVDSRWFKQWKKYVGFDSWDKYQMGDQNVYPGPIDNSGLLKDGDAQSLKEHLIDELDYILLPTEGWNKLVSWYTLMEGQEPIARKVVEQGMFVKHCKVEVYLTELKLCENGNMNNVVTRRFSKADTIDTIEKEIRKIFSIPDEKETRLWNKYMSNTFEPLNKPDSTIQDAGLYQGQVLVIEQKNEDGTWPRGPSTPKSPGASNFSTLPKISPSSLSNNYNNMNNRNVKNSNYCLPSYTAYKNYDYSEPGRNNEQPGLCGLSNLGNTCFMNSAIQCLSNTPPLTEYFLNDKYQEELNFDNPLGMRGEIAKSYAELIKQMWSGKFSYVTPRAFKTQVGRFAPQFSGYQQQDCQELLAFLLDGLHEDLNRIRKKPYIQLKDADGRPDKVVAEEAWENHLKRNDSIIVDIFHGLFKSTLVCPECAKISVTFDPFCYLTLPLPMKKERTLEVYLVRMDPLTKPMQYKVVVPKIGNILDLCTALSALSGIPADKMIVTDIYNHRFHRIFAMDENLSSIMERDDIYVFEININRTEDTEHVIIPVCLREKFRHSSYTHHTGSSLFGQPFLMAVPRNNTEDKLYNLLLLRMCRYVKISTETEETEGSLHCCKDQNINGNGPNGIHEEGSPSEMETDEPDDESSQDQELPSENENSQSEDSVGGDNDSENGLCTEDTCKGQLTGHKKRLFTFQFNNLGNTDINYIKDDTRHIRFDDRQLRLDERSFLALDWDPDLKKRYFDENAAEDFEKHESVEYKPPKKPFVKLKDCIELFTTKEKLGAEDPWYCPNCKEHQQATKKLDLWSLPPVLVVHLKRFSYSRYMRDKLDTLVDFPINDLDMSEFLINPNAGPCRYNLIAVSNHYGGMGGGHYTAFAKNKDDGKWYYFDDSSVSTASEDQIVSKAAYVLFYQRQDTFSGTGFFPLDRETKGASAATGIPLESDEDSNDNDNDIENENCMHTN
Summary of the method: as §1

USP16 = USP16 (UniProt Q9Y5T5)
Summary of the method: as §1

Measured: log2 ratio of Biotin-Ahx-Ub-VS probe labelling

UCHL1, sequence (P09936 whole entry, looked up): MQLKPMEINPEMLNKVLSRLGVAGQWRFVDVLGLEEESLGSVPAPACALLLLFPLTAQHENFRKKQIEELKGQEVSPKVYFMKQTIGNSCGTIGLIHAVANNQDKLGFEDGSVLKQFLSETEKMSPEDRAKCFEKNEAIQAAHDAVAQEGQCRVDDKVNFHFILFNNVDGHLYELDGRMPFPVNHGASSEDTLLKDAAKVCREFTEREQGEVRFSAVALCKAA
USP10, sequence (Q14694 whole entry): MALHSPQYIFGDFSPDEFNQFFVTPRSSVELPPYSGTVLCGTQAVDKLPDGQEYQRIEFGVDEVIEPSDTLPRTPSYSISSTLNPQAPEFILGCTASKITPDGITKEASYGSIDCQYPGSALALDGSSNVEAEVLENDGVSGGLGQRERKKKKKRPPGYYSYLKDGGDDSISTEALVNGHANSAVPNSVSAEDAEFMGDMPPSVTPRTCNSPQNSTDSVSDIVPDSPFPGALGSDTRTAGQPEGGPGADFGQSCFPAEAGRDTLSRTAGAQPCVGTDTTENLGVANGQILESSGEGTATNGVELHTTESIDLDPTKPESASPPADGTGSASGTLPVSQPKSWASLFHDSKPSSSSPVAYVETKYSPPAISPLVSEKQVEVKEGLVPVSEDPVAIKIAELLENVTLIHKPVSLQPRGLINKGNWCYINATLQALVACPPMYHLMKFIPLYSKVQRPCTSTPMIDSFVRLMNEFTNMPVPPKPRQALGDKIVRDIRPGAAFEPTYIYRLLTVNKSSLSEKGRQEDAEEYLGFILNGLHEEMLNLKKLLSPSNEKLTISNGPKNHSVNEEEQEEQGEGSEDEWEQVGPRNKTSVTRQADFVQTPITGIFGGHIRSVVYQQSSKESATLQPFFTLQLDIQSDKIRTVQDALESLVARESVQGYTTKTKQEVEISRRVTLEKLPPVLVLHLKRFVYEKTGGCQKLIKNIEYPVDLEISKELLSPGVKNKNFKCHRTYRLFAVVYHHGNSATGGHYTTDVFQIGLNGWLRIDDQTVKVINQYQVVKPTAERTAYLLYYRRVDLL
USP16, sequence (Q9Y5T5 whole entry, looked up): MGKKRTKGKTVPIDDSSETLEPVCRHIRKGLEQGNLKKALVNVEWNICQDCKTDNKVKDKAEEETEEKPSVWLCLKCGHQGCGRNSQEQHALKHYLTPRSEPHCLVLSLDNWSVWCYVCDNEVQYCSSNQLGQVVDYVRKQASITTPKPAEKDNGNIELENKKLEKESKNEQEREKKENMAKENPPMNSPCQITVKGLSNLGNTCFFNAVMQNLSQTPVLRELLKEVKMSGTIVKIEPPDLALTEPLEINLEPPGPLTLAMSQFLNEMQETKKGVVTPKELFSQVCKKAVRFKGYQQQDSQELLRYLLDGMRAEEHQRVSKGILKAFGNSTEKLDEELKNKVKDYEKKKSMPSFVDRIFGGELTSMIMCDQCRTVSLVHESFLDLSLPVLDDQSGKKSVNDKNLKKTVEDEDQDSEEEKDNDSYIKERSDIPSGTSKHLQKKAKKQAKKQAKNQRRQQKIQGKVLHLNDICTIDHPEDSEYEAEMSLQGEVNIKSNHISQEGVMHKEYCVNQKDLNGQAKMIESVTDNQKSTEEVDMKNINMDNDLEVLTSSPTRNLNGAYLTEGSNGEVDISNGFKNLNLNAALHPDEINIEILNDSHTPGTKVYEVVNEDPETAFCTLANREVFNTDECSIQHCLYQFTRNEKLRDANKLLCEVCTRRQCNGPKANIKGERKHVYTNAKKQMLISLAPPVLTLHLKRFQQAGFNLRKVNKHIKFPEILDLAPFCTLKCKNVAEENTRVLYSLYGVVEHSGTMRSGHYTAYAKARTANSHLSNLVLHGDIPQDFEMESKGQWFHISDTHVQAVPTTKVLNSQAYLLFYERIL

O=C(CCl)N1CCC(S(=O)(=O)c2ccc(F)cc2)CC1
inactive: OTUD6B -0.129 | OTUD7B -0.758 | PRPF8 -0.03 | PSMD7 -0.129 | UCHL3 0.498 | UCHL5 -0.128 | USP10 -0.175 | USP15 -0.327 | USP16 0.341
active: UCHL1 -1.14
